Experimental data published in PubChem BioAssay (NCATS).
Records with an inconclusive call do not appear. Where a call stands in place of a potency, no number is given. Activity calls are given as the source filed them. The call rests on the fitted dose curve; in most records, active means well fitted curve in the direction sought with a large enough effect; inconclusive means small, poorly fitted or top-dose-only effect, or another doubt; inactive means no such curve, though single readings can be large; an effect the other way counts as inactive or inconclusive.

Molecular target: Glucagon-like peptide 1 receptor (Homo sapiens) (UniProt P43220)
Experiment: qHTS of GLP-1 Receptor Agonists: LOPAC Validation (AID 624148);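 further: luminescence from a luciferase reporter switched on by cAMP; higher luminescence signal means agonism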
Settings: GLP-1R agonist cell assay; series mostly up to 46.1 µM
Method in brief: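 Agonism scored as increased luciferase luminescence driven by cAMP in HEK293 clones carrying GLP-1R. Cells settled 12 hours, received compound for 4-6 hr at 37 deg C, 5% CO2, and were read after 12 min detection reagent at RT.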

Glucagon-like peptide 1 receptor (Homo sapiens), sequence (P43220 whole entry, looked up): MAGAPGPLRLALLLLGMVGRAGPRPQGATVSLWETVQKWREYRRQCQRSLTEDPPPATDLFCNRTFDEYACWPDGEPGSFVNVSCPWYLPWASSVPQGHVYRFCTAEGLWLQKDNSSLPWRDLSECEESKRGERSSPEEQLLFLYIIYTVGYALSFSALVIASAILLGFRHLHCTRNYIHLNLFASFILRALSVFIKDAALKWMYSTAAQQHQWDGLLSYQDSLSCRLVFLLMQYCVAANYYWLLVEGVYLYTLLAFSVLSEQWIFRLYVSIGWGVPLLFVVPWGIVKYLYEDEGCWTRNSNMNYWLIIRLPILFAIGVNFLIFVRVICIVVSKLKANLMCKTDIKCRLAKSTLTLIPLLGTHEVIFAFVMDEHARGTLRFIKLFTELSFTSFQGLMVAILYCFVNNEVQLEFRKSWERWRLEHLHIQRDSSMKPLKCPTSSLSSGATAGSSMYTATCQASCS

SMILES | outcome
N#C/C(=C\c1ccc(O)c(O)c1)C(=O)NCCCc1ccccc1 | inactive
S=C(S)OC1CC2CC1C1CCCC21 (stereo not drawn) | inactive
COc1cc2c(CCNC(C)=O)c[nH]c2cc1Cl | inactive
O=C(Nc1cccc(C(=O)Nc2ccc(S(=O)(=O)O)c3cc(S(=O)(=O)O)cc(S(=O)(=O)O)c23)c1)Nc1cccc(C(=O)Nc2ccc(S(=O)(=O)O)c3cc(S(=O)(=O)O)cc(S(=O)(=O)O)c23)c1 | inactive
O=C1NC(=O)/C(=C/c2ccc(-c3ccc(F)cc3O)o2)S1 | inactive
CN1CCc2cc(O)c(O)cc2C(c2ccccc2)C1 (stereo not drawn) | inactive
COc1cc(OC)c(/C=C2/C(=O)Nc3ccccc32)c(OC)c1 | inactive
CCNC(=O)[C@H]1O[C@@H](n2cnc3c(N)nc(NCCc4ccc(CCC(=O)O)cc4)nc32)[C@H](O)[C@@H]1O | inactive
CCCCCCCC/C=C\CCCCCCCC(=O)NCCO | inactive
Oc1cc2c(cc1O)CN(C(=S)NCCc1ccc(Cl)cc1)CCC2 | inactive

Test system: not listed separately
Experiment: qHTS of Nrf2 Activators: LOPAC Validation (AID 624149)
Settings: Nrf2/ARE reporter cell assay; series mostly up to 46.1 µM
Method in brief: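 ARE reporter activation measured in AREc32 firefly luciferase cells after 24 hr compound exposure; Steady-Glo luminescence.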

SMILES | outcome
COc1ccccc1N1CCN(CCCCNS(=O)(=O)c2cccc3c(N(C)C)cccc23)CC1 | inactive
CC(C)ON([C@@H](C(=O)NO)C(C)C)S(=O)(=O)c1ccc(-c2ccccc2)cc1 | inactive
CC(C)NCC(O)COc1cccc2ccccc12 (stereo not drawn) | inactive
O=C(O)CC1CCCc2ccccc2C1O (stereo not drawn) | inactive
CCCCCCCCCCCCCCCCCC(=O)NCC(COP(=O)([O-])OCC[N+](C)(C)C)OCC (stereo not drawn) | inactive
Cc1ccc(S(=O)(=O)/C=C/C#N)cc1 | inactive
N.N.N.N.N.N.N.N.N.N.N.N.N.N.O.O.[Ru+4].[Ru+5].[Ru+5] | inactive
NC(=S)NCCC[C@H](N)C(=O)O | inactive
CC12C(=O)OC(=O)C1(C)C1CCC2O1 (stereo not drawn) | inactive
CN1CCc2cccc3c2C1Cc1ccc(O)c(O)c1-3 (stereo not drawn) | inactive
CC(C)NC[C@@H](O)c1ccc(O)c(O)c1 | inactive
CNC(=O)[C@H]1O[C@@H](n2cnc3c(NCc4cccc(I)c4)ncnc32)[C@H](O)[C@@H]1O | inactive
N#C/C(=C\c1ccc(O)c(O)c1)C(=O)c1ccc(O)c(O)c1 | inactive
N.N.O=C(O)C1(C(=O)O)CCC1.[Pt] | inactive
Oc1ccc(C2CNCc3sccc32)cc1O (stereo not drawn) | inactive
N#C/C(=C\c1ccc(-c2cc(Cl)ccc2Cl)o1)C(=O)Nc1cccc2ncccc12 | inactive
N#C/C(=C\c1ccc(O)c(O)c1)C(=O)NCCCc1ccccc1 | inactive
S=C(S)OC1CC2CC1C1CCCC21 (stereo not drawn) | inactive
COc1cc2c(CCNC(C)=O)c[nH]c2cc1Cl | inactive
O=C(Nc1cccc(C(=O)Nc2ccc(S(=O)(=O)O)c3cc(S(=O)(=O)O)cc(S(=O)(=O)O)c23)c1)Nc1cccc(C(=O)Nc2ccc(S(=O)(=O)O)c3cc(S(=O)(=O)O)cc(S(=O)(=O)O)c23)c1 | inactive
CN1CCc2cc(O)c(O)cc2C(c2ccccc2)C1 (stereo not drawn) | inactive
COc1cc(OC)c(/C=C2/C(=O)Nc3ccccc32)c(OC)c1 | inactive
CCNC(=O)[C@H]1O[C@@H](n2cnc3c(N)nc(NCCc4ccc(CCC(=O)O)cc4)nc32)[C@H](O)[C@@H]1O | inactive
CCCCCCCC/C=C\CCCCCCCC(=O)NCCO | inactive
Oc1cc2c(cc1O)CN(C(=S)NCCc1ccc(Cl)cc1)CCC2 | inactive

Test system: not listed separately
Experiment: HTS Assay for Allosteric Antagonists of the Human D2 Dopamine Receptor: Hit Validation in HTRF (AID 624455); further: potency means the concentration at half of the fitted maximal effect;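 further: stable D1 dopamine receptor cell line scored for blocking the D1 response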
Settings: Cells stably expressing D1 dopamine receptor, inhibition mode; series mostly up to 46.1 µM
Method in brief: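 Signal from an HTRF read-out in D1-expressing stable cells gave hit activity as inhibition of the D1 response.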

SMILES | Potency
COc1ccccc1N1CCN(CCCCNS(=O)(=O)c2cccc3c(N(C)C)cccc23)CC1 | inactive
CC(C)ON([C@@H](C(=O)NO)C(C)C)S(=O)(=O)c1ccc(-c2ccccc2)cc1 | inactive
CC(C)NCC(O)COc1cccc2ccccc12 (stereo not drawn) | inactive
O=C(O)CC1CCCc2ccccc2C1O (stereo not drawn) | inactive
CC(=O)/C=C1\C(=O)N(C)c2ccccc21 | inactive
CCCCCCCCCCCCCCCCCC(=O)NCC(COP(=O)([O-])OCC[N+](C)(C)C)OCC (stereo not drawn) | inactive
Cc1ccc(S(=O)(=O)/C=C/C#N)cc1 | inactive
OCC1O[C@H]([S-])[C@H](O)[C@@H](O)[C@@H]1O.[Au+] (stereo partly drawn) | inactive
NC(=S)NCCC[C@H](N)C(=O)O | inactive
CC12C(=O)OC(=O)C1(C)C1CCC2O1 (stereo not drawn) | inactive
CC(C)NC[C@@H](O)c1ccc(O)c(O)c1 | inactive
CNC(=O)[C@H]1O[C@@H](n2cnc3c(NCc4cccc(I)c4)ncnc32)[C@H](O)[C@@H]1O | inactive
O=C1NC(O)=NC1(c1ccccc1)c1ccccc1 | inactive
O=C1C(SCCO)=C(SCCO)C(=O)c2ccccc21 | inactive
O=C1/C(=C/c2ccsc2)CC/C1=C\c1cccs1 | inactive
N#C/C(=C\c1ccc(O)c(O)c1)C(=O)c1ccc(O)c(O)c1 | inactive
Oc1ccc(C2CNCc3sccc32)cc1O (stereo not drawn) | 146 nM (active)
N#C/C(=C\c1ccc(-c2cc(Cl)ccc2Cl)o1)C(=O)Nc1cccc2ncccc12 | inactive
CCOC(=O)N1CCN(/[N+]([O-])=N/Oc2ccc([N+](=O)[O-])cc2[N+](=O)[O-])CC1 | inactive
N#C/C(=C\c1ccc(O)c(O)c1)C(=O)NCCCc1ccccc1 | inactive
S=C(S)OC1CC2CC1C1CCCC21 (stereo not drawn) | inactive
COc1cc2c(CCNC(C)=O)c[nH]c2cc1Cl | inactive
O=C(Nc1cccc(C(=O)Nc2ccc(S(=O)(=O)O)c3cc(S(=O)(=O)O)cc(S(=O)(=O)O)c23)c1)Nc1cccc(C(=O)Nc2ccc(S(=O)(=O)O)c3cc(S(=O)(=O)O)cc(S(=O)(=O)O)c23)c1 | inactive
O=C1NC(=O)/C(=C/c2ccc(-c3ccc(F)cc3O)o2)S1 | inactive
COc1cc(OC)c(/C=C2/C(=O)Nc3ccccc32)c(OC)c1 | inactive
CCNC(=O)[C@H]1O[C@@H](n2cnc3c(N)nc(NCCc4ccc(CCC(=O)O)cc4)nc32)[C@H](O)[C@@H]1O | 5170 nM (active)
CCCCCCCC/C=C\CCCCCCCC(=O)NCCO | inactive
Oc1cc2c(cc1O)CN(C(=S)NCCc1ccc(Cl)cc1)CCC2 | inactive
